According to the OligoGym collection:

Molecular target: MYCBPAP
Experiment: pooled miR-30 sensor sort-seq; sequence = guide strand
Conditions: shRNA
Further: reference of the scale not given here.

Q: For TTGTGCTTCTTGCTGTTGGGAC, which sensor-assay potency score (higher = more potent) is on record?
A: -0.31

Q: How did the sensor-assay potency score (higher = more potent) turn out when TTTCTTGTCATCCTTTGCCTTG was run?
A: -0.95

Q: With TTTTGTCTTGGTCATGACCAGA as the sequence, how does the sensor-assay potency score (higher = more potent) read?
A: -1.08

Q: How did the sensor-assay potency score (higher = more potent) turn out when TGCAATTCTCTTAAAATCCTGG was run?
A: -0.695

Q: How did the sensor-assay potency score (higher = more potent) turn out when TTTTCTTTGACATTCTCTGAGG was run?
A: -0.601

Q: With TTCTTTGTCTTTGATCCCCAGT as the sequence, how does the sensor-assay potency score (higher = more potent) read?
A: -0.525

Q: TTCCAAAGAAAACCTGTCCTGA was tested. Which sensor-assay potency score (higher = more potent) did it give?
A: -0.596

Molecular target: MYCL1
Experiment: as above
Conditions: shRNA

Q: Which sensor-assay potency score (higher = more potent) does the source give for TCTTTTCTGCAACTGCTGCTGC here?
A: 0.0557

Q: With TTGCTTAGGATCACTACTTTGG as the sequence, how does the sensor-assay potency score (higher = more potent) read?
A: -0.448

Q: For TCATTCTCCGAGTCGCTTGGGC, which sensor-assay potency score (higher = more potent) is on record?
A: -0.392

Q: With ATAGTCGTAGAAATAGTGCTGG as the sequence, how does the sensor-assay potency score (higher = more potent) read?
A: 0.222

Q: For ATCAATTTCTTCATTCTCCGAG, which sensor-assay potency score (higher = more potent) is on record?
A: 0.219

Q: For TAGTCGTAGAAATAGTGCTGGT, which sensor-assay potency score (higher = more potent) is on record?
A: -0.671

Q: For TTCTTTTCTGCAACTGCTGCTG, which sensor-assay potency score (higher = more potent) is on record?
A: -0.121

Q: Which sensor-assay potency score (higher = more potent) does the source give for TCAATTTCTTCATTCTCCGAGT here?
A: 0.102

Q: How did the sensor-assay potency score (higher = more potent) turn out when TTTCTCTGTAGCCATCCTCTTC was run?
A: -0.97

Q: TTCTTCCAGATGTCCTCGCTGG was tested. Which sensor-assay potency score (higher = more potent) did it give?
A: -0.137

Q: With AATTCTTTTCTGCAACTGCTGC as the sequence, how does the sensor-assay potency score (higher = more potent) read?
A: -0.74

Q: Which sensor-assay potency score (higher = more potent) does the source give for TTAGGATCACTACTTTGGGGGC here?
A: -0.971

Molecular target: MYH14
Experiment: as above
Conditions: shRNA

Q: TAGAGCTGTCCCACTGTCCGGA was tested. Which sensor-assay potency score (higher = more potent) did it give?
A: 0.0775

Q: For TTCACCTTGGTAAACAGCCGCC, which sensor-assay potency score (higher = more potent) is on record?
A: -0.755

Q: Which sensor-assay potency score (higher = more potent) does the source give for TCATCTGCCATCTCATCCCGGT here?
A: -0.0949

Q: How did the sensor-assay potency score (higher = more potent) turn out when TTGAGGCGCAGAACCAGCCAGC was run?
A: -0.999

Q: With TCTGGTCTCTTGCTCTAGCTGC as the sequence, how does the sensor-assay potency score (higher = more potent) read?
A: -0.396

Q: For TTGTCATTCTTCACTGTCTTGG, which sensor-assay potency score (higher = more potent) is on record?
A: -0.287

Q: Which sensor-assay potency score (higher = more potent) does the source give for TAGTGGAGAACACTGAAGTCGG here?
A: -0.73

Q: With TTGGTGTTTTCCGTCTTCCCAG as the sequence, how does the sensor-assay potency score (higher = more potent) read?
A: -1.05

Q: With TTTCCGTCTTCCCAGCTCCAGA as the sequence, how does the sensor-assay potency score (higher = more potent) read?
A: -1.5

Q: With TTGTAGTCGACCTTGCCCGCGT as the sequence, how does the sensor-assay potency score (higher = more potent) read?
A: -0.308

Q: How did the sensor-assay potency score (higher = more potent) turn out when TTCCTCTGCCTCCTCGTCGGAT was run?
A: -1.06

Q: For TGTCAGGATCTCGTATCGCTGC, which sensor-assay potency score (higher = more potent) is on record?
A: -0.48

Molecular target: MYL4
Experiment: as above
Conditions: shRNA

Q: Which sensor-assay potency score (higher = more potent) does the source give for TCGGCAGTGAAGTCTATCTTTA here?
A: -1.13

Q: TAGGTGATCTTCATCTCTCCAG was tested. Which sensor-assay potency score (higher = more potent) did it give?
A: -0.392

Q: For TTTATTAACAGGGAGGGCCTGT, which sensor-assay potency score (higher = more potent) is on record?
A: -0.299

Q: TCTTTGAACTCTTCAATCTGGT was tested. Which sensor-assay potency score (higher = more potent) did it give?
A: -0.00801

Q: How did the sensor-assay potency score (higher = more potent) turn out when TCTTGACATTCATCTCTTCAGG was run?
A: -0.927

Q: For TTGAACTCTTCAATCTGGTCGG, which sensor-assay potency score (higher = more potent) is on record?
A: 0.391

Q: Which sensor-assay potency score (higher = more potent) does the source give for TCTTCATCTCTCCAGTCGGGGT here?
A: -1.55

Q: With TATCTTTACACTCTTGGGGTCA as the sequence, how does the sensor-assay potency score (higher = more potent) read?
A: -0.527

Q: Which sensor-assay potency score (higher = more potent) does the source give for TCTATCTTTACACTCTTGGGGT here?
A: 0.0138
